{
  "source": "PubChem BioAssay (NCI)",
  "note": "The panel holds about 83,000 compounds, 20% with a hit somewhere; the sample as a whole holds those more often.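 Method: cells in 96-well plates; compound added at one concentration; 48 h incubation; percent growth measured; values under 10 scored active.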 Activity calls are given as the source filed them.",
  "data": [
    {"test_system": "SNB-75 CNS", "test": "NCI-60 one-dose screen, 48 h (100 = growth as untreated, 0 = no growth, -100 = all killed)", "conditions": "10 µM unless noted", "method": "Growth inhibition of the SNB-75 human tumor cell line is measured as a screen for anti-cancer activity. Cells are grown in 96 well plates and exposed to the test compound for 48 hours. Compounds are tested at a single concentration, which is 10^-5 M for most compounds. The reported endpoint is percent growth (GI% or GIPRCNT), where numbers from 0 - 100% represent growth inhibition, and numbers from -100% - 0 represent cell death. For example, a value of 40 represents 60% growth inhibition. A value of 0 means no net growth occurred over the course of the experiment. A value of -40 indicates 40% of cells at the beginning of the experiment died by the end of the experiment. A value of -100 means all cells are dead at the end of the experiment.\nNCI-60 Human Tumor Cell Lines Screen was performed using the standard one-dose NCI protocol, which is described in more detail at https://dtp.cancer.gov/discovery_development/nci-60/default.htm.\nCompounds with GIPRCNT values below 10 were considered active. Activity score was based on GIPRCNT using the following formula: […]\nScore is 0 for GIPRCNT values of 100 or above, 50 for GIPRCNT values of 0, and 100 for GIPRCNT values of -100.", "values": [
      {"compound": "CC(=O)OCC1OC(OC2=C(CC=C(Cl)Cl)C(=O)c3ccccc3C2=O)C(OC(C)=O)C(OC(C)=O)C1OC(C)=O", "note": "(stereo not given)", "growth": "71.1% (inactive)"},
      {"compound": "COC1C/C(=N\\O)C2OC(c3ccccc3)OCC2O1", "note": "(stereo not given)", "growth": "66.1% (inactive)"},
      {"compound": "CCOC(=O)Cc1cnn(C)c1NC(=O)c1ccc(Cl)cc1NC(C)=O", "growth": "76% (inactive)"},
      {"compound": "O=C1C=CC(=O)c2c1nc1n2CCCC1", "growth": "131% (inactive)"},
      {"compound": "COc1nc2c(cc1S(=O)(=O)c1ccccc1)CCc1c-2cnn1-c1ccc(Cl)cc1", "growth": "92.3% (inactive)"},
      {"compound": "CC[C@H](Nc1nc(N)nc(C)c1C#N)c1nc2cccc(NCc3ccc(C(=O)NO)cc3)c2c(=O)n1-c1ccccc1", "growth": "14.3% (inactive)"},
      {"compound": "CCc1ccccc1NC(=O)c1sc2nc3c(cc2c1N)C(=O)CCC3", "growth": "-15.4% (active)"},
      {"compound": "O=C1c2ccccc2-c2nccc3cc(Cl)nc1c23", "growth": "65.1% (inactive)"},
      {"compound": "O=C(/C=C\\c1ccc2ccccc2n1)c1cc(Cl)ccc1O", "growth": "90.6% (inactive)"},
      {"compound": "Cc1ccc2c(c1)O/C(=C\\c1cccc(OCC(=O)c3ccccc3)c1)C2=O", "growth": "93.4% (inactive)"},
      {"compound": "CC(C)CC(CC1=CCC2CC1C2(C)C)C1=C(O)C(C)(C)C(=O)C(C)(C)C1=O", "note": "(stereo not given)", "growth": "19.7% (inactive)"},
      {"compound": "O=C(/C=C/c1ccc(Cl)cc1)c1ccc(O)c(CN2CCN(c3cc4c(cc3F)c(=O)c(C(=O)O)cn4C3CC3)CC2)c1", "growth": "4.51% (active)"},
      {"compound": "O=c1c2cccc3c(Nc4ccccn4)ccc(c32)c2nc3ccccc3n12", "growth": "78.6% (inactive)"},
      {"compound": "Cc1ccc2c(c1)n([O-])c1cc(Cl)ccc1[n+]2=O", "growth": "91.3% (inactive)"},
      {"compound": "O=C1CC(c2nc3ccccc3[nH]2)CN1C1CCCCC1", "note": "(stereo not given)", "growth": "90.1% (inactive)"},
      {"compound": "CCN(CC)CCCC(C)N/C(=C1\\C(=O)NC(=O)\\C1=C(/NC(C)CCCN(CC)CC)c1cccc(OC)c1)c1cccc(OC)c1", "note": "(stereo not given)", "growth": "30.5% (inactive)"},
      {"compound": "CN1CCN(Cc2ccc(NC(=O)c3[nH]ncc3Nc3ncnc4sccc34)cc2)CC1", "growth": "-32.5% (active)"},
      {"compound": "O=C1Nc2ccc(Br)cc2C12CC(c1ccccc1)=NN2", "note": "(stereo not given)", "growth": "28.1% (inactive)"},
      {"compound": "CCC(=O)OCc1cccc(OC)c1", "growth": "59.7% (inactive)"},
      {"compound": "CCN(C(=O)CN1CCN(c2cc3c(cc2F)c(=O)c(C(=O)O)cn3C2CC2)CC1)c1nc(-c2ccc(OC)cc2)cs1", "growth": "81.8% (inactive)"},
      {"compound": "Cn1cc(-c2nc(-c3c[nH]c4ccccc34)cs2)c2cccnc21", "growth": "-6.18% (active)"},
      {"compound": "COc1ccc(Cl)cc1Nc1nc(C(F)(F)F)ccc1C(=O)N/N=C/c1cccnc1", "growth": "67.1% (inactive)"},
      {"compound": "CCCCNc1ccc2c3c1cccc3c(=O)n1c3ccccc3nc21", "growth": "73.4% (inactive)"},
      {"compound": "CCCCCCCCCCNC(=O)CCl", "growth": "45.5% (inactive)"},
      {"compound": "Nc1nc(SCc2ccccc2)c2ncn(C3CCCC3)c2n1", "growth": "126% (inactive)"},
      {"compound": "CCOC(=O)C(=Cc1ccccc1F)C(=O)OCC", "growth": "83.4% (inactive)"},
      {"compound": "O=C(O)c1cccc2c1-c1ccccc1C2=O", "growth": "86.8% (inactive)"},
      {"compound": "Cn1c(=O)c2[nH]c(C(O)C(O)C(O)C(O)CO)nc2n(C)c1=O", "note": "(stereo not given)", "growth": "92.6% (inactive)"},
      {"compound": "CC[C@H](CO)Nc1nc(NCc2ccccc2)n2ncc(C(C)C)c2n1", "growth": "-73.4% (active)"},
      {"compound": "C=CC[N+]1(CCO)CCN=C1CCCCCCCCCCCCC", "note": "(stereo not given)", "growth": "-78.3% (active)"},
      {"compound": "C=C(CN1CCN(c2cccc(C(F)(F)F)n2)CC1)c1ccc(C(=O)Nc2ccccc2N)cc1", "growth": "7.18% (active)"},
      {"compound": "Nc1ccc2c(c1)C(=O)NC2=O", "growth": "75.8% (inactive)"},
      {"compound": "Cc1cc(=O)oc2cc(Oc3nc(-c4ccc(Cl)cc4)cn4c(-c5ccc(Cl)cc5)cnc34)ccc12", "growth": "91.6% (inactive)"},
      {"compound": "CC(=O)C1=C(O)C=C2Oc3c(C(=O)/C=C/c4c(Cl)cccc4Cl)c(O)c(C)c(O)c3[C@]2(C)C1=O", "growth": "-22.3% (active)"},
      {"compound": "c1ccc2c(Nc3cccc4ccccc34)cccc2c1", "growth": "20.8% (inactive)"},
      {"compound": "COc1cc(C2CC(=O)c3c(C)nn(-c4nc5ccccc5[nH]4)c3C2)cc(OC)c1OC", "note": "(stereo not given)", "growth": "-24.8% (active)"},
      {"compound": "CN1CCN(Cc2ccc(NC(=O)c3[nH]ncc3Nc3ccnc4ccsc34)cc2)CC1", "growth": "20.5% (inactive)"},
      {"compound": "CCN(CC)CCCNc1cc(OC)cc2nc3cc(Cl)ccc3nc12", "growth": "-2.74% (active)"},
      {"compound": "CS(=O)CCCCCN=C=S", "note": "(stereo not given)", "growth": "29.5% (inactive)"},
      {"compound": "COc1cnc2c(c1)C(=O)c1c-2n(CCCN2CCNCC2)c(=O)c2cc([N+](=O)[O-])ccc12", "growth": "2.92% (active)"}
    ]}
  ]
}
